67 molecules from ChEMBL document CHEMBL4513216, “Probing the Open Global Health Chemical Diversity Library for Multistage-Active Starting Points for Next-Generation Antimalarials” (ACS Infect Dis, 2020) can be followed below.

The structures appear in SMILES notation. Among all 69,000 compounds or so, about 8,600 (12%) showed an effect of 50% or more. The entries come from a sample that favours strong results as a whole.

This assay relates to Plasmodium berghei. As to the kind of experiment: Screen against P. berghei liver stage (PbLuc), transformed with Luciferase, at 10uM. The assay is classed as functional, HepG2. The settings on record: tested at 10 uM.
On to `Cc1cc(-c2cnn(CCNC(=O)C3CCCO3)c2C2CC2)on1` (configuration not stated), for which the INHIBITION came to 40.4%. On to `O=C(NCc1cnc2n1CCN(CC1CC1)C2)C1CC1`, for which the INHIBITION is -30%. Consider `Cc1cnc(CN2C[C@H]3CC(Oc4ccccc4)C[C@H]3C2)cn1` (some centres not stated), for which the INHIBITION is recorded as 30.4%. As to `O=C(NCc1ccccc1)N1CCn2c(Cn3cccn3)cnc2C1`, the INHIBITION worked out at 39.2%. Take `O=C(O)[C@@H]1OCC(=O)N(Cc2cccc(Cl)c2)[C@@H]1c1ccccc1`: the INHIBITION is on record as -25.3%.

In the case of `NC(=O)c1c(NC(=O)CCC(=O)O)sc2c1CCc1ccccc1-2`, the INHIBITION stood at -13%. Under `COc1ccc(C)cc1CN(Cc1ncc(C)o1)C1CCN(C)C1` (configuration not stated) stands 23.7%; under `CC(c1ccccc1F)N(C(=O)CSCC(N)=O)C1CC1` (configuration not stated), 35.9%; under `Cc1cc2ncn(C(=O)N3CCCCC3)c2cc1C`, -16%.

Consider `c1ccc(N2CCOC3(CCCN(c4nncs4)C3)C2)nc1` (configuration not stated), for which the INHIBITION was determined as 3.95%. Take `Cc1ccc(CN2CC[C@H]3[C@H]2CCN3S(=O)(=O)C2CC2)s1`: the INHIBITION is 13.7%. With `Cc1cnc2c(c1NCc1ccc(F)cc1)c(=O)n(C)c(=O)n2C`, the INHIBITION was 51.2%. With `Cc1ccccc1N1CCCN(C(=O)CC2CN(C(C)C)CCO2)CC1` (configuration not stated), the INHIBITION turned out to be 60.3%. Consider `CC(Cn1ccnc1)NC(=O)N1CCCN(Cc2cccs2)CC1` (configuration not stated), for which the INHIBITION worked out at 21.5%. Take `c1cncc(C[C@H]2[C@H](N3CCOCC3)CCN2Cc2cccs2)c1`: the INHIBITION stood at -7.24%.

With `CCS(=O)(=O)N1CCc2c(cccc2NCc2ncc[nH]2)C1`, the INHIBITION was 27.6%.

Turning to `CC(C)C(=O)N1CCCc2c(cnn2-c2ccccc2)C1`, the INHIBITION was 9.05%. Consider `CCCS(=O)(=O)N1CCCN(CCCOC)CC1`, for which the INHIBITION came out at -13.6%. On to `Cc1nnc([C@]23COC[C@H]2CN(Cc2cccs2)C3)o1`, for which the INHIBITION is on record as 27.5%. With `CC(C)N(Cc1ccccn1)C(=O)CN(C)C(=O)c1cccs1`, the INHIBITION is listed as 12.3%. As to `C[C@]1(O)CCN(Cc2ncccc2F)C[C@@H]1Oc1cccc(F)c1`, the INHIBITION is on record as -4.51%. For the molecule `COc1ccc(C[C@H]2CN(Cc3ccoc3)CC[C@H]2OC)cc1`, the INHIBITION stood at 63.3%. `Cc1nc(S(=O)(=O)N2CCSC3(CCCCC3)C2)cn1C`: the INHIBITION is given as -12.1%. Consider `CCC(C)Sc1ncc(-c2c(C#N)c(N)nc3c2COCC3)cn1` (configuration not stated), for which the INHIBITION was determined as 29.9%. With `COC[C@]12COC[C@H]1CN(Cc1cc(OC)cc(OC)c1)C2`, the INHIBITION stood at 35.8%. As for `COCCNC(=O)[C@H]1CN(Cc2sccc2C)C[C@H]2OCC[C@@H]12`, the INHIBITION amounted to -4.88%. In the case of `CC(C)n1nc2c(cc1=O)CN(CC(=O)N(C)c1nccs1)CC2`, the INHIBITION is recorded as 17.1%. For `COc1cn(CC(N)=O)c(CSc2nc(C)cc(C)n2)cc1=O`, the INHIBITION is recorded as 24%. The same measure for `Cc1cnc(CN2CCOC(Cn3nc(C)cc3C)C2)cn1` (configuration not stated): 32.9%. The same measure for `Cc1nc(C)c(C)c(N2CCC(O)(c3ccc(F)cc3)CC2)n1`: 25.5%; for `CN1C(=O)[C@@H]2CC[C@H]1CN(C(=O)c1csc(Cc3ccccc3)n1)C2`: 35.3%; for `N#Cc1cccc(CN2C[C@@H]3CN(c4ncccn4)C[C@@H]3C2)c1`: 8.66%.

As for `Cc1cc(NC(=O)CNC2CCCN(c3cccnn3)C2)on1` (configuration not stated), the INHIBITION was 21%. Consider `CC(C)C(C)N(C)Cc1nnc(-c2ccco2)o1` (configuration not stated), for which the INHIBITION came out at 66.9%. As for `CC1=Nc2c(c(=O)[nH]n2C(C)C)C(c2ccc(F)c(F)c2)S1` (configuration not stated), the INHIBITION was -3.95%. Regarding `c1cncc(COCc2nnc3n2CCN(CC2CC2)C3)c1`, the INHIBITION is reported as -15.7%.

On to `Cc1cc(C(=O)N2CCO[C@H]3[C@H](OCCN(C)C)CC[C@@H]32)c(C)[nH]1`, for which the INHIBITION is reported as 24.3%.

`CCCNC(=O)c1cc2c(c3ccccc3n2C)n1C(=O)N(C)C`: the INHIBITION is 26.2%. Regarding `Cc1ccc(CNC(=O)C2CCNC(=O)C2)c(OCCC(C)C)c1` (configuration not stated), the INHIBITION is 58.4%. Under `CNC(=O)C1(C)CCCN(c2cnccn2)C1` (configuration not stated) stands -26.2%.

In the case of `Cc1noc(C)c1CN1Cc2nccn2CC(CN2CCOCC2)C1` (configuration not stated), the INHIBITION is listed as 18.3%.

On to `CN(CC1CCCCC1)C(=O)c1ccc(-n2ncc(C#N)c2N)cc1`, for which the INHIBITION is on record as 52.7%. Under `CN(C)C[C@H]1OC[C@@H]2CCN(C(=O)c3cccn3C)C[C@@H]21` stands 4.2%; under `NC(=O)CN1CC2(CCC1=O)CCN(Cc1ccc(F)cc1Cl)CC2`, 31.7%. For the molecule `Cc1noc(C)c1-c1cccc(CC2CCN(C(=O)CN)C2)n1` (configuration not stated), the INHIBITION was 36.7%.

Turning to `Cc1noc(C2CCCN(C(=O)c3cccc(Cl)c3)C2)n1` (configuration not stated), the INHIBITION is 39.5%.

As for `COc1ccc2c(ccn2CC(=O)NC[C@@H]2CCCN3CCCC[C@H]23)c1`, the INHIBITION is 54.8%. For `Cc1ccc(N2CCCC(NCC(=O)NC(C3CC3)C3CC3)C2)nn1` (configuration not stated), the INHIBITION stood at -6.44%. For the molecule `Cc1cc2n(n1)CC(CNCc1cnn(-c3ccccc3)c1)CN2` (configuration not stated), the INHIBITION worked out at 15.5%.

On to `CO[C@H]1CCN(S(=O)(=O)c2cccs2)[C@H]1Cc1cccnc1`, for which the INHIBITION was -5.05%.

In the case of `Cc1c(F)cc(C(=O)O)cc1S(=O)(=O)Nc1ccc(C#N)cc1`, the INHIBITION was 14.55%.

With `CCN(Cc1noc(CC(C)C)n1)Cc1ccccc1C(=O)O`, the INHIBITION stood at 58.2%. Take `CN(Cc1csc(-c2cccs2)n1)Cc1cccnc1N`: the INHIBITION is reported as 55.9%. As to `Cc1noc(C2CCCN(C(=O)c3cc(Cl)ccc3F)C2)n1` (configuration not stated), the INHIBITION worked out at -49.5%. For `Cc1cnc(NC(=O)C(C)n2ccc(C(F)(F)F)n2)s1` (configuration not stated), the INHIBITION came to 49.1%.

Take `COc1cccc(-c2nc(CNCCn3cccn3)cs2)c1`: the INHIBITION came to 31.8%. For the molecule `O=C([C@H]1CCCO1)N1CCC2(CCCN(CCOc3ccccc3)C2)C1` (some centres not stated), the INHIBITION is 12.4%. For the molecule `CNc1cc(N2CCCC2CNCc2ccc(C)o2)ncn1` (configuration not stated), the INHIBITION is recorded as -0.448%. For `Cc1cc(CN2C[C@H](N3CCOCC3)[C@@H]3OCCC[C@@H]32)oc1C`, the INHIBITION came to 26.4%. Regarding `COc1ccc(-c2nnc(CN3CCCC3Cn3cncn3)o2)cc1` (configuration not stated), the INHIBITION is on record as 45.1%. Regarding `Cc1cccc(C)c1OCC(=O)N1CCOCC1c1ncon1` (configuration not stated), the INHIBITION came to -53.2%.

Take `CCCN1CCC(NC(=O)c2ccc(F)cc2I)CC1`: the INHIBITION worked out at 46.8%. Take `CCC(CC)c1cc(CNC(=O)N2CCCC(C(=O)NC)C2)on1` (configuration not stated): the INHIBITION was 64.6%.

Turning to `CNc1cccc(C2CCCN(C(=O)c3cscn3)C2)n1` (configuration not stated), the INHIBITION is 51.5%.

In the case of `CC(O)CN1CCN(C(=O)c2cc3ccccc3c(=O)[nH]2)CC1` (configuration not stated), the INHIBITION is -3.95%. The same measure for `COCC1CN(C(=O)COc2ccc(C)cc2)Cc2cn(C)nc21` (configuration not stated): 5.96%. For the molecule `O=C(NCCc1noc(C2CCCC2)n1)c1cn2ccsc2n1`, the INHIBITION is 47.2%.
